Reference: PubChem BioAssay AID1159580 (chemical genetic matrix, 2015)
Where “and” joins values, the source holds several entries; their conditions need not be identical. Equal values may be shown once. Hit rate of the full screen: of about 5,500 compounds, about 2,000 (36%) were called active. Not shown: some 18% with an inconclusive outcome. Cut-off read from the data, not from the text of the source: active = normalized growth mostly below about 0.91 (no sharp cut-off); inconclusive = no clear call, values can overlap the other calls; inactive = mostly above about 0.92. The list shows a part of the results.

Test: chemical genetic growth profiling, strain panel (AID 1159580);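 note: tested at 20 µM; growth read once vehicle control cultures reached saturation at 30 °C; 1 = growth at the plate median or of vehicle wells; lower values mean less growth of the strain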
Details: growth OD

Measured: normalized growth

Nc1ccncc1
inactive: S. cerevisiae deletion strains, locus YJR075W, strain HOC1, active compounds read low 1.03 and 1 | S. cerevisiae deletion strains, locus YKL009W, strain mrt4, active compounds read low 1.03 | S. cerevisiae deletion strains, locus YKL068W, active compounds read low 0.988 | S. cerevisiae deletion strains, locus YKL085W, strain MDH1 (second series), active compounds read low 0.995 | S. cerevisiae deletion strains, locus YKL085W, strain MDH1, active compounds read low 0.995 | S. cerevisiae deletion strains, locus YKL160W, strain elf1, active compounds read low 0.994 | S. cerevisiae deletion strains, locus YKL190W, strain CNB1, active compounds read low 1.01 | S. cerevisiae deletion strains, locus YKR001C, strain vps1, active compounds read low 0.931 | S. cerevisiae deletion strains, locus YKR026C, strain gcn3, active compounds read low 0.984 | S. cerevisiae deletion strains, locus YKR091W, strain srl3, active compounds read low 0.987 | S. cerevisiae deletion strains, locus YLL001W, strain dnm1, active compounds read low 0.981 | S. cerevisiae deletion strains, locus YLL026W, active compounds read low 0.999 | S. cerevisiae deletion strains, locus YLL041C, strain sdh2, active compounds read low 0.989 | S. cerevisiae deletion strains, locus YLR027C, strain aat2, active compounds read low 0.994 | S. cerevisiae deletion strains, locus YLR039C, strain RIC1, active compounds read low 1 | S. cerevisiae deletion strains, locus YLR058C, strain SHM2, active compounds read low 1.02 | S. cerevisiae deletion strains, locus YLR102C, strain apc9, active compounds read low 0.97 | S. cerevisiae deletion strains, locus YLR113W, strain HOG1, active compounds read low 0.958 | S. cerevisiae deletion strains, locus YLR221C, strain rsa3, active compounds read low 1 | S. cerevisiae deletion strains, locus YLR258W, strain gsy2, active compounds read low 0.987 | S. cerevisiae deletion strains, locus YLR262C, strain YPT6 (second series), active compounds read low 0.971 | S. cerevisiae deletion strains, locus YLR262C, strain YPT6, active compounds read low 1.02 | S. cerevisiae deletion strains, locus YLR268W, strain sec22, active compounds read low 0.921 | S. cerevisiae deletion strains, locus YLR320W, strain mms22, active compounds read low 0.993 | S. cerevisiae deletion strains, locus YLR330W, strain CHS5, active compounds read low 1.01 | S. cerevisiae deletion strains, locus YLR342W, strain FKS1 (second series), active compounds read low 1.02 | S. cerevisiae deletion strains, locus YLR342W, strain FKS1, active compounds read low 0.991 | S. cerevisiae deletion strains, locus YLR357W, strain rsc2, active compounds read low 1.01 | S. cerevisiae deletion strains, locus YLR370C, strain arc18, active compounds read low 0.997 | S. cerevisiae deletion strains, locus YLR371W, strain rom2, active compounds read low 0.976 | S. cerevisiae deletion strains, locus YLR384C, strain iki3, active compounds read low 0.994 | S. cerevisiae deletion strains, locus YLR418C, strain cdc73, active compounds read low 0.935 | S. cerevisiae deletion strains, locus YML016C, strain PPZ1, active compounds read low 1.02 | S. cerevisiae deletion strains, locus YML032C, strain rad52, active compounds read low 0.957 | S. cerevisiae deletion strains, locus YML120C, strain ndi1, active compounds read low 0.998 | S. cerevisiae deletion strains, locus YML124C, strain tub3, active compounds read low 0.977 | S. cerevisiae deletion strains, locus YMR058W, strain fet3, active compounds read low 1 | S. cerevisiae deletion strains, locus YMR078C, strain ctf18, active compounds read low 0.958 | S. cerevisiae deletion strains, locus YMR125W, strain sto1, active compounds read low 0.984 | S. cerevisiae deletion strains, locus YMR129W, active compounds read low 0.993 | S. cerevisiae deletion strains, locus YMR205C, strain PFK2, active compounds read low 0.999 | S. cerevisiae deletion strains, locus YMR223W, strain ubp8, active compounds read low 0.977 | S. cerevisiae deletion strains, locus YMR231W, strain pep5, active compounds read low 0.995 | S. cerevisiae deletion strains, locus YMR263W, strain SAP30, active compounds read low 1.02 and 1.01 | S. cerevisiae deletion strains, locus YMR307W, strain GAS1, active compounds read low 1.01 | S. cerevisiae deletion strains, locus YNL067W, strain RPL9B, active compounds read low 1.01 | S. cerevisiae deletion strains, locus YNL071W, strain lat1, active compounds read low 0.995 | S. cerevisiae deletion strains, locus YNL128W, strain TEP1, active compounds read low 1.02 | S. cerevisiae deletion strains, locus YNL153C, strain GIM3, active compounds read low 1.01 and 1 | S. cerevisiae deletion strains, locus YNL175C, strain NOP13, active compounds read low 1 | S. cerevisiae deletion strains, locus YNL183C, strain NPR1, active compounds read low 0.912 | S. cerevisiae deletion strains, locus YNL197C, strain WHI3, active compounds read low 1.01 | S. cerevisiae deletion strains, locus YNL209W, strain ssb2, active compounds read low 0.993 | S. cerevisiae deletion strains, locus YNL224C, strain SQS1, active compounds read low 0.998 | S. cerevisiae deletion strains, locus YNL233W, strain BNI4, active compounds read low 1 | S. cerevisiae deletion strains, locus YNL248C, strain rpa49, active compounds read low 0.993 | S. cerevisiae deletion strains, locus YNL250W, strain rad50, active compounds read low 0.978 | S. cerevisiae deletion strains, locus YNL271C, strain bni1, active compounds read low 0.942 | S. cerevisiae deletion strains, locus YNL298W, strain CLA4, active compounds read low 0.966 | S. cerevisiae deletion strains, locus YNL307C, strain MCK1, active compounds read low 0.947 | S. cerevisiae deletion strains, locus YNL322C, strain KRE1 (second series), active compounds read low 0.99 | S. cerevisiae deletion strains, locus YNL322C, strain KRE1, active compounds read low 1.01 and 1.02 | S. cerevisiae deletion strains, locus YNR049C, strain mso1, active compounds read low 0.99 | S. cerevisiae deletion strains, locus YNR052C, strain pop2, active compounds read low 0.974 | S. cerevisiae deletion strains, locus YOL006C, strain TOP1, active compounds read low 0.996 | S. cerevisiae deletion strains, locus YOL012C, strain htz1 1.65 | S. cerevisiae deletion strains, locus YOL147C, strain pex11, active compounds read low 0.956 | S. cerevisiae deletion strains, locus YOR001W, strain rrp6, active compounds read low 0.993 | S. cerevisiae deletion strains, locus YOR061W, strain CKA2, active compounds read low 1.02 | S. cerevisiae deletion strains, locus YOR069W, strain VPS5, active compounds read low 1.02 | S. cerevisiae deletion strains, locus YOR070C, strain gyp1, active compounds read low 0.999 | S. cerevisiae deletion strains, locus YOR080W, strain dia2, active compounds read low 0.99 | S. cerevisiae deletion strains, locus YOR083W, strain WHI5 (second series), active compounds read low 0.998 | S. cerevisiae deletion strains, locus YOR083W, strain WHI5, active compounds read low 1 | S. cerevisiae deletion strains, locus YOR106W, strain vam3, active compounds read low 1.01 | S. cerevisiae deletion strains, locus YOR136W, strain idh2, active compounds read low 0.974 | S. cerevisiae deletion strains, locus YOR144C, strain elg1, active compounds read low 0.963 | S. cerevisiae deletion strains, locus YOR184W, strain ser1, active compounds read low 0.904 | S. cerevisiae deletion strains, locus YOR231W, strain MKK1, active compounds read low 0.968 | S. cerevisiae deletion strains, locus YOR265W, strain rbl2, active compounds read low 0.991 | S. cerevisiae deletion strains, locus YOR270C, strain vph1, active compounds read low 0.98 | S. cerevisiae deletion strains, locus YOR290C, strain snf2, active compounds read low 1 | S. cerevisiae deletion strains, locus YOR316C, strain cot1, active compounds read low 0.973 | S. cerevisiae deletion strains, locus YPL051W, strain arl3, active compounds read low 0.988 | S. cerevisiae deletion strains, locus YPL055C, strain LGE1, active compounds read low 1.07 | S. cerevisiae deletion strains, locus YPL078C, strain atp4, active compounds read low 0.995 | S. cerevisiae deletion strains, locus YPL106C, strain sse1, active compounds read low 1 | S. cerevisiae deletion strains, locus YPL240C, strain hsp82, active compounds read low 0.983 | S. cerevisiae deletion strains, locus YPL241C, strain CIN2, active compounds read low 1.01 | S. cerevisiae deletion strains, locus YPL256C, strain CLN2, active compounds read low 0.946 | S. cerevisiae deletion strains, locus YPR119W, strain clb2, active compounds read low 0.947 | S. cerevisiae deletion strains, locus YPR141C, strain kar3, active compounds read low 0.99 | S. cerevisiae deletion strains, locus YPR163C, strain tif3, active compounds read low 0.959 | S. cerevisiae deletion strains, locus YPR167C, strain met16, active compounds read low 0.969 | S. cerevisiae deletion strains, strain wtn01, active compounds read low 0.963 | S. cerevisiae strains, strain wild type, active compounds read low 1.02
